Reference: PubChem BioAssay (NCATS)
Inconclusive results are not listed. Active and inactive are the calls of the source. Calls follow the shape of the dose curve; as a rule, active = well fitted curve in the direction sought with a large enough effect; inconclusive = small, poorly fitted or top-dose-only effect, or another doubt; inactive = no such curve, though single readings can be large; an effect the other way counts as inactive or inconclusive.

Columns and labels:
CRL-7250 = normal cell line; experiment: Cytotoxic Profiling of Annotated Libraries Using Quantitative High-Throughput Screening (AID 1296008); conditions: Five cell lines viability, CellTiter-Glo ATP luminescence, 48-72 h; max response: stronger effect = lower value; also: nearly all actives have a fitted effect of over 60% in size; as to max response: % is scaled to controls: 0 for no effect and ±100 for the full control effect
Outline: (§1)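 Cytotoxicity was measured as CellTiter-Glo ATP luminescence, read after 10 min at room temperature. Compound treatment of the cells lasted 48 or 72 hr at 37 degrees Celsius in a qHTS format.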

HEK293 = experiment: as above; conditions: Five cell lines viability, CellTiter-Glo ATP luminescence, 48-72 h; max response: stronger effect = lower value
Outline: as §1

HaCat = experiment: as above; conditions: Five cell lines viability, CellTiter-Glo ATP luminescence, 48-72 h; max response: stronger effect = lower value
Outline: as §1

KB-3-1 = experiment: as above; conditions: Five cell lines viability, CellTiter-Glo ATP luminescence, 48-72 h; max response: stronger effect = lower value
Outline: as §1

NIH3T3 [1] = experiment: as above; conditions: Five cell lines viability, CellTiter-Glo ATP luminescence, 48-72 h; max response: stronger effect = lower value
Outline: as §1

NIH3T3 [2] = experiment: qHTS assay to identify novel small-molecules to repurpose for Merkel cell carcinoma treatment (AID 1296009); conditions: MCC and control cell lines, CellTiter-Glo viability, 72 h; at 44.8 µM (top of the series) unless noted; also: nearly all actives have a fitted effect of over 60% in size
Outline: (§2)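 Cell viability, measured as CellTiter-Glo luminescence, was normalized between DMSO and no-cell wells. The cells had been exposed to 8- or 11-point compound dilutions for 72 hr at 37 degree celsius.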

C33A = experiment: Primary qHTS to identify gynecologic anti-cancer compounds using libraries of approved drugs and bioactive compounds (AID 1345084); conditions: Gynecologic cancer cell panel viability, ATPlite luminescence, 48 h; series mostly up to 57.5 µM; also: % is scaled to controls: 0 for no effect and ±100 for the full control effect; nearly all actives have a fitted effect of over 55% in size
Outline: (§3)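 ATP-based viability (ATPlite), 1,000 cells/well, 16 h pre-incubation, 48 h compound at 37 C, 5% CO2, 15 min RT before read.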

CAOV3 = experiment: as above; conditions: Gynecologic cancer cell panel viability, ATPlite luminescence, 48 h; series mostly up to 57.5 µM
Outline: as §3

CASKI = experiment: as above; conditions: Gynecologic cancer cell panel viability, ATPlite luminescence, 48 h; series mostly up to 57.5 µM
Outline: as §3

Es-2 = experiment: as above; conditions: Gynecologic cancer cell panel viability, ATPlite luminescence, 48 h; series mostly up to 57.5 µM
Outline: as §3

HeLa = experiment: as above; conditions: Gynecologic cancer cell panel viability, ATPlite luminescence, 48 h; series mostly up to 57.5 µM
Outline: as §3

Hek293T [3] = experiment: as above; conditions: Gynecologic cancer cell panel viability, ATPlite luminescence, 48 h, control line for the selectivity index; series mostly up to 57.5 µM
Outline: as §3

JEG-3 = experiment: as above; conditions: Gynecologic cancer cell panel viability, ATPlite luminescence, 48 h; series mostly up to 57.5 µM
Outline: as §3

HEK293T [4] = experiment: qHTS assay to identify novel small-molecules to repurpose for Merkel cell carcinoma treatment (AID 1296009); conditions: MCC and control cell lines, CellTiter-Glo viability, 72 h; at 44.8 µM (top of the series) unless noted; also: nearly all actives have a fitted effect of over 60% in size
Outline: as §2

C=C1CC23CC1CCC2C12OC(=O)C(C)(C(O)C(O)C1O)C2C3C(=O)O (configuration not stated)
inactive: max response (CRL-7250) -6.36% | max response (HEK293) -2% | max response (HaCat) 2.72% | outcome (KB-3-1) | outcome (NIH3T3 [1]) | outcome (NIH3T3 [2]) | Potency (C33A) | Potency (CAOV3) | outcome (CASKI) | Potency (Es-2) | Potency (HeLa) | Potency (Hek293T [3]) | Potency (JEG-3)

CC1CCC2C(C(=O)O)=CC3(O)CC(C)(C)CC123 (configuration not stated)
inactive: max response (CRL-7250) 2.87% | outcome (HEK293) | max response (HaCat) 0.596% | max response (KB-3-1) 4.07% | max response (NIH3T3 [1]) 1.6% | outcome (HEK293T [4]) | Potency (C33A) | Potency (CAOV3) | outcome (CASKI) | Potency (Es-2) | Potency (HeLa) | Potency (Hek293T [3]) | Potency (JEG-3)

C=C1CCc2occ(C)c2[C@H]2[C@H]1[C@@]13O[C@@]1(C[C@@H](C)[C@H]3OC(C)=O)[C@H]1O[C@@]21C
inactive: max response (CRL-7250) 2.94% | outcome (HEK293) | max response (HaCat) -22% | outcome (KB-3-1) | max response (NIH3T3 [1]) -1.13% | outcome (HEK293T [4]) | Potency (C33A) | Potency (CAOV3) | outcome (CASKI) | Potency (Es-2) | Potency (HeLa) | Potency (Hek293T [3]) | Potency (JEG-3)

O=C(CCc1ccccc1)c1c(O)c([C@@H]2O[C@H](CO)[C@@H](O)[C@H](O)[C@H]2O)c(O)c([C@@H]2O[C@H](CO)[C@@H](O)[C@H](O)[C@H]2O)c1O
inactive: max response (CRL-7250) -8.34% | max response (HEK293) 0.0644% | max response (HaCat) 3.51% | max response (KB-3-1) 8.16% | outcome (NIH3T3 [1]) | outcome (NIH3T3 [2]) inactive [at 17.4 µM] | Potency (C33A) | Potency (CAOV3) | outcome (CASKI) | Potency (Es-2) | Potency (HeLa) | Potency (Hek293T [3]) | Potency (JEG-3)

COc1cc(Cc2cnc(N)nc2N)c(C(C)C)cc1OC
inactive: max response (CRL-7250) -4.26% | outcome (HEK293) | max response (HaCat) -0.359% | max response (KB-3-1) 4.42% | max response (NIH3T3 [1]) 3.87% | outcome (HEK293T [4]) | Potency (C33A) | Potency (CAOV3) | outcome (CASKI) | Potency (Es-2) | Potency (HeLa) | Potency (Hek293T [3]) | Potency (JEG-3)

C=C[C@H]1[C@H](O[C@@H]2O[C@H](CO)[C@@H](O)[C@H](O)[C@H]2O)OC=C2C(=O)N3Cc4c([nH]c5ccccc5c4=O)[C@@H]3C[C@H]21
inactive: outcome (CRL-7250) | outcome (HEK293) | max response (HaCat) -8.84% | outcome (KB-3-1) | max response (NIH3T3 [1]) -10.2% | outcome (HEK293T [4]) inactive [at 17.4 µM] | Potency (C33A) | Potency (CAOV3) | outcome (CASKI) | Potency (Es-2) | Potency (HeLa) | Potency (Hek293T [3]) | Potency (JEG-3)

CCOC(=O)C(CCc1ccccc1)NC1CCCN2CCCC(C(=O)O)N2C1=O (configuration not stated)
inactive: max response (CRL-7250) 2.69% | outcome (HEK293) | max response (HaCat) 1.44% | max response (KB-3-1) 2.78% | max response (NIH3T3 [1]) 0.311% | outcome (HEK293T [4]) | Potency (C33A) | Potency (CAOV3) | Potency (Es-2) | Potency (HeLa) | Potency (Hek293T [3]) | Potency (JEG-3)

COc1cccc(CNc2ccc(S(=O)(=O)Nc3nc4ccccc4s3)cc2)c1O
inactive: max response (CRL-7250) 0.252% | outcome (HEK293) | max response (HaCat) -8.64% | max response (KB-3-1) 7.86% | max response (NIH3T3 [1]) -2.92% | outcome (HEK293T [4]) | Potency (C33A) | Potency (CAOV3) | outcome (CASKI) | Potency (Es-2) | Potency (HeLa) | Potency (Hek293T [3]) | Potency (JEG-3)

C=C[C@@](C)(CCC=C(C)C)O[C@@H]1O[C@H](CO[C@@H]2OC[C@H](O)[C@H](O)[C@H]2O)[C@@H](O)[C@H](O)[C@H]1O
inactive: outcome (CRL-7250) | outcome (HEK293) | max response (HaCat) 0.544% | outcome (KB-3-1) | max response (NIH3T3 [1]) 4.46% | outcome (HEK293T [4]) inactive [at 17.4 µM] | Potency (C33A) | Potency (CAOV3) | outcome (CASKI) | Potency (Es-2) | Potency (HeLa) | Potency (Hek293T [3]) | Potency (JEG-3)

C=CC(C)(O)CCC1C(C)(O)CCC2C(C)(C)CCCC21C (configuration not stated)
inactive: max response (CRL-7250) -9.7% | max response (HEK293) -3.72% | max response (HaCat) 3.9% | max response (KB-3-1) 9.64% | outcome (NIH3T3 [1]) | outcome (NIH3T3 [2]) | Potency (C33A) | Potency (CAOV3) | outcome (CASKI) | Potency (Es-2) | Potency (HeLa) | Potency (Hek293T [3]) | Potency (JEG-3)

COc1ccc(O[C@@H]2O[C@H](CO)[C@@H](O)[C@H](O)[C@H]2O)cc1OC
inactive: outcome (CRL-7250) | max response (HEK293) 3.27% | max response (HaCat) -16.7% | outcome (KB-3-1) | outcome (NIH3T3 [1]) | outcome (NIH3T3 [2]) | Potency (C33A) | Potency (CAOV3) | outcome (CASKI) | Potency (Es-2) | Potency (HeLa) | Potency (Hek293T [3]) | Potency (JEG-3)

COc1cc(/C=C/C(=O)O[C@H]2C[C@@H]3C(C(=O)O)=CO[C@@H](O[C@@H]4O[C@H](CO)[C@@H](O)[C@H](O)[C@H]4O)[C@@H]3[C@H]2C)ccc1O
inactive: outcome (CRL-7250) | outcome (HEK293) | max response (HaCat) 3.27% | outcome (KB-3-1) | max response (NIH3T3 [1]) 1.34% | outcome (HEK293T [4]) inactive [at 17.4 µM] | Potency (C33A) | outcome (CASKI) | Potency (Es-2) | Potency (HeLa) | Potency (Hek293T [3]) | Potency (JEG-3)

Cc1ccc2nc(NC(=O)CSc3nc4c(c(=O)n3-c3ccc(F)cc3)SCC4)sc2c1
inactive: max response (CRL-7250) -14.2% | max response (HEK293) -0.604% | max response (HaCat) 1.13% | max response (KB-3-1) 9.39% | outcome (NIH3T3 [1]) | outcome (NIH3T3 [2]) | Potency (C33A) | Potency (CAOV3) | outcome (CASKI) | Potency (Es-2) | Potency (HeLa) | Potency (Hek293T [3]) | Potency (JEG-3)
